Structures are written as SMILES. The panel holds about 83,000 compounds, 20% with a hit somewhere; the sample as a whole holds those more often.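 Single-dose data. Exposure time 48 hours. Values below 10 considered active.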 A number with no mark means an inactive call. Calls of active or inactive are those of the source.

This assay relates to HL-60(TB) leukemia. Put plainly: NCI-60 one-dose screen, 48 h (100 = growth as untreated, 0 = no growth, -100 = all killed). Conditions: 10 µM unless noted.
Turning to `O=C(O/C(=C/c1ccccc1)C(F)(F)F)c1ccccc1`, the growth is 32.3%.
Take `Clc1ccc2c(NC3CCC(NC4CCCCC4)CC3)ccnc2c1` (stereo unspecified): the growth was 67.3%.
As for `O=C(c1ccccc1)N(C(=S)NCCc1ccc(Cl)cc1)c1ccccc1`, the growth is 54.4%.
On to `COC(=O)[C@]12CC[C@@H](C)[C@H](C)[C@@H]1C1=CC[C@@H]3[C@@]4(C)C[C@@H](O)[C@H](O)[C@@](C)(CO)C4=CC[C@@]3(C)[C@]1(C)CC2`, for which the growth is -28% (active).
Take `CCN1C(=O)N(CC)C2Nn3c(s/c(=C\c4ccccc4Br)c3=O)=NC21` (stereo unspecified): the growth was -34.7% (active).
As to `O=c1[nH]c(=O)c2[nH]c(=O)[nH]c2[nH]1`, the growth is 100%.
As to `COc1ccc(-c2nc3sc(-c4ccc(Cl)cc4)cn3n2)cc1`, the growth is 105%.
Turning to `O=C(O)c1cc2ccccc2s1`, the growth is 112%.
On to `CC1(C)C(N)=Nc2cc(OCCCCN3Cc4ccccc4C3)c(OCC3CC3)cc21`, for which the growth is 99.7%.
As to `COc1ccc(-c2cc(/C=C3\C(=O)Nc4cc(Cl)ccc43)[nH]n2)cc1`, the growth is -11.7% (active).
Regarding `CCCCCC1CCCCN1C(=O)OCCCC` (stereo unspecified), the growth is 102%.
In the case of `CCO/C=C1\SC(=S)N(c2cccc(O)c2)C1=O`, the growth is 100%.
Take `Cc1cc(C)n(-c2nnc3n2N=C(c2ccc(-c4ccccc4)cc2)CS3)n1`: the growth is 7.07% (active).
Take `O=C(OCc1nc2nc(Cl)nc(N3CCOCC3)c2[nH]1)n1ccnc1`: the growth is -30.1% (active).
As to `O=C(Nc1ccc(Cl)cc1)Nc1ccc(Nc2nncc3ccccc23)cc1`, the growth was 18.1%.
With `Brc1ccc(SSc2ccc(Br)cc2)cc1`, the growth is 70.9%.

(Values after PubChem BioAssay (NCI).)
